Hits are enriched below; roughly 21% of the tested compounds scored in any of these assays.
Shiga inhibitor: blocks Shiga toxin action in Vero cells | Vero cells, Shiga toxin protein synthesis inhibition reporter | inhibition, % at 38.7 µM | 290,000 compounds, 9.2% hits | AID 2315; in the data active means inhibition mostly above about 28%, no sharp cut-off; inactive means mostly below about 43%
Pf growth 96h: inhibits malaria parasite growth, 96 h; P. falciparum luciferase reporter growth, 96 h; Potency, µM (top dose mostly 28.7 µM), hits mostly inhibitors; 320,000 compounds, 6.9% hits; AID 504834
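Cell-based qHTS: luciferase-tagged P. falciparum in erythrocytes (2% hematocrit, 0.05% parasitemia final) incubated with compounds for 96 hours, 37 C, 5% CO2; luciferase detection reagent then added and luminescence measured.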
CHX counter: counter-screen hit for Shiga toxin inhibitors, cycloheximide. cell reporter, cycloheximide protein synthesis inhibition counterscreen. 300,000 compounds, 12% hits. max response, %. AID 2314; in the data active means max response mostly above about 13%, no sharp cut-off; inactive means mostly below about 14%; further: read at 38.3 µM for the half of the compounds with a filed dose
Pf growth 48h: inhibits P. falciparum growth in the first generation, 48 h | P. falciparum luciferase growth in erythrocytes, 48 h | Potency, µM (highest dose often 28.7 µM), usual class: inhibitors | 310,000 compounds, 5.9% hits | AID 504832
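Read-out is firefly luciferase luminescence from an integrated reporter in P. falciparum, so falling signal marks reduced parasite growth. Infected erythrocytes were at 2% hematocrit and 0.1% parasitemia (final) in Albumax-supplemented RPMI 1640.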
A number is an active result; . = inactive; ? = inconclusive; / = not tested or not shown; + = active, no number. Unless noted, the call rests on the fitted dose curve; in most records, active means well fitted inhibition curve with a large enough effect; inconclusive means small, poorly fitted or top-dose-only effect, or another doubt; inactive means no such curve, though single readings can be large or run the other way.

SMILES | Shiga inhibitor | Pf growth 96h | CHX counter | Pf growth 48h
COc1ccc2cc3cc(C(=O)N4CCN(c5ccccn5)CC4)oc3nc2c1 | . | ? | . | .
CCn1nc(C(=O)N2CCN(Cc3nc4ccccc4s3)CC2)c2ccccc2c1=O | / | . | / | .
Cc1oc(-c2cccc(F)c2)nc1CN1CCCCC1CCc1ccccn1 (configuration not stated) | . | ? | . | 13.1µM
COc1cc(S(=O)(=O)N(Cc2cccs2)CC2CCCO2)ccc1-n1cnnn1 (configuration not stated) | . | 4.15µM | . | .
COc1ccc(C(c2nnnn2Cc2ccccc2)N2CCN(C(=O)c3ccco3)CC2)cc1 (configuration not stated) | . | / | 28 | ?
Cc1ccc(/C=N/NC(=O)CCn2nc(C)cc2C)c(C)c1 | . | . | . | .
COc1ccc(-c2ccc(F)cc2)cc1[C@H]1[C@H]2C=CC[C@@H](C)[C@@H]2C(=O)N1Cc1ccccc1 | . | ? | . | 11.7µM
COc1ccccc1OCCNC(=O)C(CCSC)NS(=O)(=O)c1ccccc1F (configuration not stated) | / | . | / | .
CN(CC(=O)Nc1cccc(F)c1)C(=O)CNS(=O)(=O)c1ccc(N(C)C)c([N+](=O)[O-])c1 | / | . | / | .
CCOC(=O)N1CCN(c2nc3ccccc3nc2C(C#N)C(=O)NCCc2ccccc2)CC1 (configuration not stated) | . | ? | . | 7.38µM
COc1ccc(OCCSc2nnc(-c3ccoc3C)n2C)cc1 | . | ? | . | 8.3µM
CC(NC(=O)Nc1ccc([N+](=O)[O-])cc1)C(c1cccs1)N1CCCC1 (configuration not stated) | . | 9.3µM | . | ?
CCCCN(C(=O)CSCC(=O)Nc1cccc(C)c1)c1c(N)n(CCCC)c(=O)[nH]c1=O | / | ? | / | .
CCc1nc(CNC(=O)C2CCC(=O)N(Cc3cccc(OC)c3)C2)no1 (configuration not stated) | . | . | . | .
Cc1cc(S(=O)(=O)NCC(C)C)ccc1OCC(=O)NCc1ccccn1 | . | / | . | .
COc1ccc(OC)c(NC(=O)c2ccc(NC(C)=O)cc2)c1 | . | . | . | .
COc1ccc(CNc2ncc(-c3ccc(F)cc3)n2C)c2ccccc12 | . | 10µM | . | ?
O=C1Nc2ccccc2N(O)N1c1ccc(S(=O)(=O)N2CCOCC2)cc1 | . | ? | . | .
c1ccc(CNc2nc(-c3ccccn3)nc3ccccc23)cc1 | . | 0.66µM | . | 1.5µM
CC(C)CCNC(=O)C(C)N(Cc1ccc(F)cc1)C(=O)c1ccc(CN2CCCCC2)o1 (configuration not stated) | . | . | . | .
CCOCCc1nn2c(=O)cc(CSCC(=O)Nc3ccccc3)nc2s1 | . | . | 21 | ?
COC(=O)C1CCN(S(=O)(=O)c2cc3c4c(c2)CCN4C(=O)CC3)CC1 | / | . | / | .
Cc1cc(OCc2cc(C(=O)N(C)CCc3cnn(C)c3)no2)cc(C)c1Cl | 70 | . | 39 | .
Cc1cc(OCC(=O)NCC2CCC(C(=O)O)CC2)c2c(C)c(Cc3ccccc3)c(=O)oc2c1 (configuration not stated) | . | 3.3µM | . | 12µM
CC(=O)N1NC(=Nc2ccccc2)SC1(C)C | . | . | . | .
SMILES | Shiga inhibitor | Pf growth 96h | CHX counter | Pf growth 48h
NC(=O)C(=CNc1nc(-c2ccc(Cl)c(Cl)c2)cs1)C(N)=O | . | ? | . | ?
CSc1ccccc1OCc1cc(C(=O)NCCCc2ccccc2)no1 | . | ? | . | .
Cn1c(Cc2cccs2)nnc1SCC(=O)N1CCc2ccccc21 | . | / | . | .
CCCOc1ccc(-c2csc(N)n2)cc1[N+](=O)[O-] | + | . | 45.0 | .
COc1ccc(N2C(=O)NC(NC(=O)c3cccnc3)(C(F)(F)F)C2=O)cc1 (configuration not stated) | . | ? | . | .
COc1ccc2ccccc2c1C(=O)/C=C\c1ccoc1 | . | ? | . | .
O=C(Nc1ccc(O)c(C(=O)O)c1)Oc1ccccc1 | . | . | . | .
COc1ccc(C2=NN(C(=O)c3ccncc3)C(c3ccccc3O)C2)cc1 (configuration not stated) | . | ? | . | ?
CCCCOc1ccc(-c2cc(C(=O)NNC(=S)NCC)c3ccccc3n2)cc1 | . | / | . | ?
CCN(CC)CCN(C(=O)c1ccc2ncsc2c1)c1nc2cc3c(cc2s1)OCO3 | 125.4 | . | 75.1 | .
COc1ccc(CC(=O)Nc2nnc(SCC(=O)NCc3ccco3)s2)cc1OC | . | ? | . | .
O=C(NCc1ccccn1)c1ccc(OC2CCN(Cc3ccc(F)cc3F)CC2)cc1 | . | . | . | 12µM
COc1ccccc1NS(=O)(=O)c1cccc(C(=O)NNC(=O)c2ccc(O)c(Cl)c2)c1 | / | ? | / | .
Cc1ccc(-c2nc3cccnc3s2)cc1NS(C)(=O)=O | 62 | . | 33 | .
C/C(=N\NC(=O)c1cc(Br)ccc1O)c1cccs1 | 125.9 | . | 37.1 | .
COc1ccc(C(=O)CSc2n[nH]c(-c3ccco3)n2)cc1 | . | 1.2µM | . | .
Cc1cccc(C)c1NC(=O)CSc1nnc(-c2ccoc2C)n1C | . | 9.3µM | . | .
O=C(Nc1nccs1)C1CC=CC2CCN(Cc3ccc(Cl)c(Cl)c3)C(=O)C21 (configuration not stated) | . | / | . | /
O=C(COc1ccc(F)cc1Cl)Nc1ccc(S(=O)(=O)Nc2nccs2)cc1 | / | . | / | .
N#Cc1cn(-c2ccccc2)nc1-c1ccc2c(c1)OCCO2 | 64 | . | 24 | .
Cc1ccccc1OCC(=O)Nc1ccccc1-c1ccccc1NC(=O)COc1ccccc1C | . | 9.3µM | . | 8.3µM
COc1ccccc1NC(=O)c1oc2ccccc2c1NC(=O)C1CC1 | . | 15µM | . | 12µM
CCCc1cc(=O)c2ccc(OC/C(C)=N/O)cc2o1 | . | . | . | .
CCOc1ccc(CN(C)C(C)C(=O)Nc2ccc([N+](=O)[O-])cc2Cl)cc1OC (configuration not stated) | . | ? | . | ?
Cc1cccc(OCCSc2nc3ccccc3n2CC(=O)O)c1 | / | ? | . | .
SMILES | Shiga inhibitor | Pf growth 96h | CHX counter | Pf growth 48h
O=C(O)COc1c(-c2ccco2)oc2ccccc2c1=O | . | . | . | .
O=[N+]([O-])c1ccccc1/C=N/N1CCN(c2ccccn2)CC1 | 47 | . | 37 | .
CC(C)NC(=O)c1cc(-c2ccc(Br)cc2)on1 | 121.8 | ? | 48.8 | .
COCCC(=O)Nc1ccc2c(c1)CN(C(=O)CCSC)CC2 | . | . | . | .
O=C(NCCc1ccc(Cl)cc1)c1n[nH]c2ccccc12 | 40 | . | . | .
COc1ccc(NC(=O)c2cc(-c3ccc4c(c3)OCO4)on2)cc1 | . | ? | . | .
O=C(NCc1ccccc1)C12CC3CC(CC(C3)C1)C2 | . | . | . | /
CCOC(=O)C1=C(CC)Nc2ccccc2N=C1NC(=O)c1ccc(C)c(S(=O)(=O)N2CCOCC2)c1 | / | 10.4µM | / | ?
Cc1ccc(N(C)S(=O)(=O)c2ccc3[nH]cc(C(=O)NCCCN4CCOCC4)c(=O)c3c2)cc1C | . | ? | . | 2.33µM

Compound activity from PubChem.
